Among all 13,000 compounds or so, about 3,200 (25%) showed an effect of 50% or more. Some of the results follow.
Tested on: P. falciparum stage V gametocytes
Parameters: BacTiter-Glo ATP luminescence viability of purified stage V gametocytes in 384-well plates, per cent inhibition versus DMSO
Settings: 48 h, 5 µM; inhibitor

SMILES	% Inhibition [%]
CCN(CC)CCN(Cc1ccc(-c2ccc(C(F)(F)F)s2)cc1)C(=O)Cn1c(CCc2cccc(F)c2F)nc(=O)c2ccccc21 [TCMDC-141262]	57
CCN(CC)c1ccc(-c2nc3ncc(Cl)cc3[nH]2)cc1 [TCMDC-125094]	7.94
c1ccc(-c2ccc3c(Nc4ccc5[nH]ncc5c4)ccnc3c2)nc1 [TCMDC-138199]	108.3
CCCOC(=O)c1ccc(OCCCON2C(N)=NC(N)=NC2(C)C)cc1 [TCMDC-131715]	8.227
COc1ccc(Nc2ncc3c(-c4cccc(NC(=O)Cc5cccnc5)c4)c[nH]c3n2)cc1OC [TCMDC-135285]	-50.17
CCCC(C)N(Cc1ccc(C(C)(C)C)cc1)C(=O)c1cccc(OC)c1 (stereo not drawn) [TCMDC-139783]	-10.58
COc1cc2nc(NCc3cccc(CNC(=O)c4ccc(-c5ccc(C(C)=O)cc5)cc4)c3)nc(N)c2cc1OC.O=C(O)C(F)(F)F [TCMDC-138177]	117.9
NC1CCCN(Cc2ccc(-c3cccc(-c4nc5ccccc5[nH]4)c3)cc2)C1 (centres unmarked) [TCMDC-133880]	58.58
CCCN1CCN(CC(O)CNC(=O)Nc2ccc(Cl)cc2)CC1 (stereo not drawn) [TCMDC-134645]	-0.7262
O=C(CCNc1ccnc(NCCc2ccccc2)n1)Nc1ccccc1 [TCMDC-134809]	42.97
Cc1cccc2nc(-c3ccc(-c4cccc(CNCCc5ccncc5)c4)s3)[nH]c12.O=C(O)C(F)(F)F [TCMDC-132853]	-22.63
Cc1ccc(NC(=O)Nc2ccccc2F)cc1-c1ccc(C(=O)Nc2ccncc2)cc1 [TCMDC-133706]	-10.32
CCCCOc1cc2[nH]cc(C(=O)OCC)c(=O)c2cc1OCCCC [TCMDC-137523]	63.76
COC(=O)c1noc(C)c1I [TCMDC-131678]	-0.6747
COc1ccc2nccc([C@@H](O)CN3CCC(c4cc(-c5ccc(Cl)cc5)n[nH]4)CC3)c2n1 [TCMDC-141436]	81.16
CCCOc1cc2c(cc1OCCC)C(C=Cc1ccc(Cl)cc1Cl)=NC(C)C2.Cl (stereo not drawn) [TCMDC-137448]	86.79
CC(C)CNCc1ccc(-c2cccc(CN(CCN(C)C)C(=O)NCCc3ccccc3)c2)cc1 [TCMDC-140621]	102.2
CC(=O)C1(c2ccccc2)CCN(CCC2(c3ccc(Cl)c(Cl)c3)CN(C(=O)C3CCCC3)CCO2)CC1 (centres unmarked) [TCMDC-135325]	-42.49
Clc1ccc(-c2cc(-c3csc(NCCN4CCCCC4)n3)on2)cc1 [TCMDC-140321]	-2.378
CCN(CC)CCCNc1cc[n+]([O-])c2cc3ccccc3cc12 [TCMDC-124146]	-26.87
COc1ccc2ncc(F)c(CCN3CC(O)C(CNCc4ccc5c(c4)OCCO5)C3)c2n1 (centres unmarked) [TCMDC-136518]	55.46
CN(C)c1ccc(-c2ccc(C(=O)NC3CCN(Cc4ccc(C(C)(C)C)cc4)CC3)s2)cc1 [TCMDC-134354]	-40.81

SMILES	% Inhibition [%]
CC(=O)COc1c(C2CCN(CCCCNC(=O)c3ccc(-c4ccc(C(F)(F)F)cc4)cc3)CC2)ccc2c1CCCC2 [TCMDC-138738]	105.6
O=C(CCc1cccnc1)Nc1ccc(-c2cccc(-c3nc4ccc(F)cc4[nH]3)c2)cc1 [TCMDC-132146]	-0.1199
Cc1cc(CN2CC[C@H](NC(=O)c3ccc(Cl)c(Cl)c3)C2)ccc1OCCN1CCCC1 [TCMDC-140279]	-2.29
Cc1onc(-c2ccccc2)c1-c1nc(NC2CCCC(C)C2)no1 (stereo not drawn) [TCMDC-134202]	-14.49
CC(C(=O)N1CCCC1)N1CCN(C(c2ccccc2)c2ccccc2)CC1 (centres unmarked) [TCMDC-123562]	15.58
CCC1CCCCN1S(=O)(=O)c1ccc(OC)c(N2CCN(C(=O)C(Cl)(Cl)Cl)CC2)c1 (stereo not drawn) [TCMDC-139255]	3.13
Cc1cccc2[nH]c(-c3cccc(-c4cccc(NC(=O)COc5ccccc5C(N)=O)c4)c3)nc12 [TCMDC-132130]	45.07
O=C(Cc1n[nH]c(=O)c2ccccc12)Nc1cccc(C(=O)Nc2cccc(C(F)(F)F)c2)c1 [TCMDC-125260]	48.65
Nc1ncc(-c2ccc(F)cc2)cc1-c1nc2ccc(Cl)cc2[nH]1 [TCMDC-138810]	-32.19
CC(C)CCN1CCCN(Cc2ccc(C(=O)Nc3ccc(C(C)(C)C)cc3)cc2)CC1 [TCMDC-136444]	35.23
Cc1cc(OC(C)C(=O)N2CCc3ccccc32)ccc1Cl (centres unmarked) [TCMDC-123696]	25.65
CC[C@H](C)[C@H](NC(=O)[C@H](CC1CCCCC1)[C@H](CC)N(O)C=O)C(=O)Nc1ccccn1 [TCMDC-137215]	2.069
O=[N+]([O-])c1ccc(C(O)P(=O)(c2ccccc2)c2ccccc2)cc1 (centres unmarked) [TCMDC-125871]	-5.463
Cn1cncc1-c1ccc2ncnc(Nc3ccc(OCc4ccccc4)cc3)c2c1 [TCMDC-137504]	-32.31
Cc1ccc(Cn2ncc(N3CC(C)NC(C)C3)c(Cl)c2=O)cc1NC(=O)Nc1ccc(-c2ccccc2)cc1 (stereo not drawn) [TCMDC-141937]	14.65
N=C(N)CCN(Cc1ccccc1)c1ccc(Cl)cc1 [TCMDC-131835]	9.979
CCCCN(CCCC)C(=Nc1cccc(Cl)c1Cl)Nc1ccc(C#N)cc1O [TCMDC-140226]	-14.17
COc1ccc(CCCN2C(=O)C(c3ccccc3)(c3ccccc3)N=C2N)cc1 [TCMDC-136503]	-39.16
COc1ccc(OC)c(-c2cccc(-c3cccc(NC(=O)c4ccc([N+](=O)[O-])o4)c3)n2)c1 [TCMDC-124799]	113.4
CC(C)Sc1nncc(-c2cnnc(SC(C)C)n2)n1 [TCMDC-123740]	3.174
Cc1noc(C)c1-c1ccc2c(Nc3ccccc3C(C)(C)C)c(C(=O)NC3CCCC3)cnc2c1.Cl [TCMDC-136365]	-46.26
COc1cc2c(Nc3ccc(Br)cc3F)ncnc2cc1OCC1CCN(C)CC1 [TCMDC-123476]	19.55
